# Measured values taken from PubChem BioAssay AID1159580 (chemical genetic matrix, 2015).
# Several values for one entry are separate records, joined by “and”; a condition that tells them apart may be missing. Identical values can stand only once. In all, about 5,500 compounds went through this assay and about 2,000 (36%) were called active. About 18% were inconclusive and are not listed. Some of the results follow. A number with no mark means an inactive call. Rule as the data show it: active = normalized growth mostly below about 0.91 (no sharp cut-off); inconclusive = no clear call, values can overlap the other calls; inactive = mostly above about 0.92.
# Assay: chemical genetic growth profiling, strain panel (AID 1159580);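 also: tested at 20 µM; growth read once vehicle control cultures reached saturation at 30 °C; 1 = growth at the plate median or of vehicle wells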
# Conditions: S. cerevisiae deletion strains, growth OD
compound,measurement,setting,value
CC(C)=CCOc1cc2oc(=O)ccc2cc1O,normalized growth,"locus YAL021C, strain ccr4, stronger effect = lower value",0.977
same,normalized growth,"locus YAL026C, strain drs2, stronger effect = lower value",0.919
same,normalized growth,"locus YAL030W, strain snc1, stronger effect = lower value",0.978
same,normalized growth,"locus YBL061C, strain skt5, stronger effect = lower value",0.94
same,normalized growth,"locus YBR009C, strain hhf1, stronger effect = lower value",0.937
same,normalized growth,"locus YBR021W, strain FUR4, stronger effect = lower value",0.876
same,normalized growth,"locus YBR023C, strain chs3, stronger effect = lower value",0.929
same,normalized growth,"locus YBR171W, strain sec66, stronger effect = lower value",0.915
same,normalized growth,"locus YBR229C, strain ROT2, stronger effect = lower value",0.967
same,normalized growth,"locus YBR231C, strain swc5, stronger effect = lower value",0.93
same,normalized growth,"locus YBR279W, strain paf1, stronger effect = lower value",0.962
same,normalized growth,"locus YCL011C, strain gbp2, stronger effect = lower value",0.911
same,normalized growth,"locus YCL016C, strain dcc1, stronger effect = lower value",0.965
same,normalized growth,"locus YCL029C, strain bik1, stronger effect = lower value",0.961
same,normalized growth,"locus YCL061C, strain MRC1, stronger effect = lower value",0.94
same,normalized growth,"locus YCL069W, strain vba3, stronger effect = lower value",0.94
same,normalized growth,"locus YCR088W, strain abp1, stronger effect = lower value",0.957
same,normalized growth,"locus YDL005C, strain med2, stronger effect = lower value",0.956
same,normalized growth,"locus YDL035C, strain GPR1, stronger effect = lower value",0.894
same,normalized growth,"locus YDL040C, strain nat1, stronger effect = lower value",0.951
same,normalized growth,"locus YDL074C, strain BRE1, stronger effect = lower value",0.808
same,normalized growth,"locus YDL101C, strain DUN1, stronger effect = lower value",0.935
same,normalized growth,"locus YDL185W, strain tfp1, stronger effect = lower value",0.965
same,normalized growth,"locus YDL192W, strain arf1, stronger effect = lower value",0.879 (active)
same,normalized growth,"locus YDR001C, strain nth1, stronger effect = lower value",0.965
same,normalized growth,"locus YDR069C, strain doa4, stronger effect = lower value",0.944
same,normalized growth,"locus YDR101C, strain arx1, stronger effect = lower value",0.919
same,normalized growth,"locus YDR137W, strain rgp1, stronger effect = lower value",0.881
same,normalized growth,"locus YDR159W, strain sac3, stronger effect = lower value",0.881
same,normalized growth,"locus YDR162C, strain NBP2, stronger effect = lower value",0.876
same,normalized growth,"locus YDR195W, strain ref2",1.02
same,normalized growth,"locus YDR297W, strain sur2, stronger effect = lower value",0.969
same,normalized growth,"locus YDR318W, strain mcm21, stronger effect = lower value",0.902 (active)
same,normalized growth,"locus YDR334W, strain swr1, stronger effect = lower value",0.927
same,normalized growth,"locus YDR335W, strain msn5, stronger effect = lower value",0.968
same,normalized growth,"locus YDR388W, stronger effect = lower value",0.96
same,normalized growth,"locus YDR392W, strain spt3, stronger effect = lower value",0.706 (active)
same,normalized growth,"locus YDR502C, strain sam2, stronger effect = lower value",0.909 (active)
same,normalized growth,"locus YEL003W, strain gim4, stronger effect = lower value",0.935
same,normalized growth,"locus YEL037C, strain rad23, stronger effect = lower value",0.941
same,normalized growth,"locus YEL061C, strain CIN8 (second series), stronger effect = lower value",0.938
same,normalized growth,"locus YEL061C, strain CIN8, stronger effect = lower value",0.957
same,normalized growth,"locus YER015W, strain faa2, stronger effect = lower value",0.937
same,normalized growth,"locus YER016W, strain bim1, stronger effect = lower value",0.962
same,normalized growth,"locus YER110C, stronger effect = lower value",0.971
same,normalized growth,"locus YER111C, strain swi4, stronger effect = lower value",0.95
same,normalized growth,"locus YER155C, strain BEM2 (second series), stronger effect = lower value",0.685 (active)
same,normalized growth,"locus YER155C, strain BEM2, stronger effect = lower value",0.962
same,normalized growth,"locus YER167W, strain BCK2, stronger effect = lower value",0.881 (active)
same,normalized growth,"locus YFR010W, strain ubp6, stronger effect = lower value",0.942
same,normalized growth,"locus YGL078C, strain dbp3, stronger effect = lower value",0.97
same,normalized growth,"locus YGL086W, strain mad1, stronger effect = lower value",0.882 (active)
same,normalized growth,"locus YGL167C, strain pmr1, stronger effect = lower value",0.939
same,normalized growth,"locus YGL173C, strain kem1, stronger effect = lower value",0.926
same,normalized growth,"locus YGL227W, strain vid30, stronger effect = lower value",0.957
same,normalized growth,"locus YGL240W, strain doc1, stronger effect = lower value",0.886
same,normalized growth,"locus YGL248W, strain PDE1, stronger effect = lower value",0.9
same,normalized growth,"locus YGL253W, strain hxk2, stronger effect = lower value",0.899 (active)
same,normalized growth,"locus YGR135W, strain pre9, stronger effect = lower value",0.915
same,normalized growth,"locus YGR252W, strain gcn5, stronger effect = lower value",0.713 (active)
same,normalized growth,"locus YHR013C, strain ard1, stronger effect = lower value",0.955
same,normalized growth,"locus YHR027C, strain rpn1, stronger effect = lower value",0.956
same,normalized growth,"locus YHR030C, strain SLT2, stronger effect = lower value",0.947
same,normalized growth,"locus YHR079C, strain IRE1 (second series), stronger effect = lower value",0.974
same,normalized growth,"locus YHR079C, strain IRE1, stronger effect = lower value",0.936
same,normalized growth,"locus YHR094C, strain hxt1, stronger effect = lower value",0.97
same,normalized growth,"locus YHR129C, strain ARP1, stronger effect = lower value",0.918 (active)
same,normalized growth,"locus YHR142W, strain chs7, stronger effect = lower value",0.878
same,normalized growth,"locus YHR200W, strain rpn10, stronger effect = lower value",0.895 (active)
same,normalized growth,"locus YIL066C, strain RNR3, stronger effect = lower value",0.85 (active)
same,normalized growth,"locus YIL073C, strain SPO22, stronger effect = lower value",0.975
same,normalized growth,"locus YIL125W, strain kgd1, stronger effect = lower value",0.948
same,normalized growth,"locus YIR030C, strain dcg1, stronger effect = lower value",0.97
same,normalized growth,"locus YJL092W, strain hpr5, stronger effect = lower value",0.927
same,normalized growth,"locus YJL095W, strain BCK1 (second series), stronger effect = lower value",0.948
same,normalized growth,"locus YJL095W, strain BCK1, stronger effect = lower value",0.858 and 0.946
same,normalized growth,"locus YJL115W, strain asf1, stronger effect = lower value",0.949
same,normalized growth,"locus YJL129C, strain trk1, stronger effect = lower value",0.904
same,normalized growth,"locus YJL134W, strain LCB3, stronger effect = lower value",0.963
same,normalized growth,"locus YJL154C, strain vps35, stronger effect = lower value",0.966
same,normalized growth,"locus YJL164C, strain tpk1, stronger effect = lower value",0.974
same,normalized growth,"locus YJL166W, strain qcr8, stronger effect = lower value",0.94
same,normalized growth,"locus YJL168C, strain set2, stronger effect = lower value",0.977
same,normalized growth,"locus YJL187C, strain SWE1 (second series), stronger effect = lower value",0.889
same,normalized growth,"locus YJL187C, strain SWE1, stronger effect = lower value",0.951
same,normalized growth,"locus YJR066W, strain TOR1, stronger effect = lower value",0.92
same,normalized growth,"locus YKL009W, strain mrt4, stronger effect = lower value",0.916
same,normalized growth,"locus YKL068W, stronger effect = lower value",0.97
same,normalized growth,"locus YKL085W, strain MDH1 (second series), stronger effect = lower value",0.959
same,normalized growth,"locus YKL085W, strain MDH1, stronger effect = lower value",0.959
same,normalized growth,"locus YKL160W, strain elf1, stronger effect = lower value",0.981
same,normalized growth,"locus YKL190W, strain CNB1, stronger effect = lower value",0.953
same,normalized growth,"locus YKR001C, strain vps1, stronger effect = lower value",0.662 (active)
same,normalized growth,"locus YKR026C, strain gcn3, stronger effect = lower value",0.927
same,normalized growth,"locus YKR091W, strain srl3, stronger effect = lower value",0.96
same,normalized growth,"locus YLL001W, strain dnm1, stronger effect = lower value",0.964
same,normalized growth,"locus YLL026W, stronger effect = lower value",0.941
same,normalized growth,"locus YLL041C, strain sdh2, stronger effect = lower value",0.934
same,normalized growth,"locus YLR027C, strain aat2, stronger effect = lower value",0.939
same,normalized growth,"locus YLR039C, strain RIC1, stronger effect = lower value",0.647 (active)
same,normalized growth,"locus YLR058C, strain SHM2, stronger effect = lower value",0.905
same,normalized growth,"locus YLR102C, strain apc9, stronger effect = lower value",0.974
same,normalized growth,"locus YLR113W, strain HOG1, stronger effect = lower value",0.977
same,normalized growth,"locus YLR221C, strain rsa3, stronger effect = lower value",0.916
same,normalized growth,"locus YLR258W, strain gsy2, stronger effect = lower value",0.951
same,normalized growth,"locus YLR262C, strain YPT6 (second series), stronger effect = lower value",0.956
same,normalized growth,"locus YLR268W, strain sec22, stronger effect = lower value",0.9
same,normalized growth,"locus YLR320W, strain mms22, stronger effect = lower value",0.848 (active)
same,normalized growth,"locus YLR330W, strain CHS5, stronger effect = lower value",0.839 (active)
same,normalized growth,"locus YLR342W, strain FKS1, stronger effect = lower value",0.946
same,normalized growth,"locus YLR357W, strain rsc2, stronger effect = lower value",0.952
same,normalized growth,"locus YLR370C, strain arc18, stronger effect = lower value",0.925
same,normalized growth,"locus YLR371W, strain rom2, stronger effect = lower value",0.934
same,normalized growth,"locus YLR384C, strain iki3, stronger effect = lower value",0.966
same,normalized growth,"locus YLR418C, strain cdc73, stronger effect = lower value",0.753 (active)
same,normalized growth,"locus YML016C, strain PPZ1, stronger effect = lower value",0.948
same,normalized growth,"locus YML032C, strain rad52, stronger effect = lower value",0.895 (active)
same,normalized growth,"locus YML120C, strain ndi1, stronger effect = lower value",0.953
same,normalized growth,"locus YML124C, strain tub3, stronger effect = lower value",0.949
same,normalized growth,"locus YMR058W, strain fet3, stronger effect = lower value",0.934
same,normalized growth,"locus YMR078C, strain ctf18, stronger effect = lower value",0.963
same,normalized growth,"locus YMR125W, strain sto1, stronger effect = lower value",0.956
same,normalized growth,"locus YMR129W, stronger effect = lower value",0.961
same,normalized growth,"locus YMR205C, strain PFK2, stronger effect = lower value",0.934
same,normalized growth,"locus YMR223W, strain ubp8, stronger effect = lower value",0.894 (active)
same,normalized growth,"locus YMR231W, strain pep5, stronger effect = lower value",0.929
same,normalized growth,"locus YMR307W, strain GAS1, stronger effect = lower value",0.596 (active)
same,normalized growth,"locus YNL067W, strain RPL9B, stronger effect = lower value",0.912
same,normalized growth,"locus YNL071W, strain lat1, stronger effect = lower value",0.898 (active)
same,normalized growth,"locus YNL128W, strain TEP1, stronger effect = lower value",0.929
same,normalized growth,"locus YNL183C, strain NPR1, stronger effect = lower value",0.923
same,normalized growth,"locus YNL209W, strain ssb2, stronger effect = lower value",0.971
same,normalized growth,"locus YNL233W, strain BNI4, stronger effect = lower value",0.792 (active)
same,normalized growth,"locus YNL248C, strain rpa49, stronger effect = lower value",0.98
same,normalized growth,"locus YNL250W, strain rad50, stronger effect = lower value",1
same,normalized growth,"locus YNL271C, strain bni1, stronger effect = lower value",0.97
same,normalized growth,"locus YNL298W, strain CLA4, stronger effect = lower value",0.955
same,normalized growth,"locus YNL307C, strain MCK1, stronger effect = lower value",0.786 (active)
same,normalized growth,"locus YNL322C, strain KRE1 (second series), stronger effect = lower value",0.928
same,normalized growth,"locus YNR049C, strain mso1, stronger effect = lower value",0.942
same,normalized growth,"locus YNR052C, strain pop2, stronger effect = lower value",0.997
same,normalized growth,"locus YOL012C, strain htz1",0.93
same,normalized growth,"locus YOL147C, strain pex11, stronger effect = lower value",0.885 (active)
same,normalized growth,"locus YOR001W, strain rrp6, stronger effect = lower value",0.906
same,normalized growth,"locus YOR061W, strain CKA2, stronger effect = lower value",0.959
same,normalized growth,"locus YOR069W, strain VPS5, stronger effect = lower value",0.951
same,normalized growth,"locus YOR070C, strain gyp1, stronger effect = lower value",0.947
same,normalized growth,"locus YOR080W, strain dia2, stronger effect = lower value",0.947
same,normalized growth,"locus YOR083W, strain WHI5, stronger effect = lower value",0.977
same,normalized growth,"locus YOR106W, strain vam3, stronger effect = lower value",0.94
same,normalized growth,"locus YOR136W, strain idh2, stronger effect = lower value",0.957
same,normalized growth,"locus YOR144C, strain elg1, stronger effect = lower value",0.945
same,normalized growth,"locus YOR184W, strain ser1, stronger effect = lower value",0.72 (active)
same,normalized growth,"locus YOR231W, strain MKK1, stronger effect = lower value",0.924
same,normalized growth,"locus YOR265W, strain rbl2, stronger effect = lower value",0.949
same,normalized growth,"locus YOR270C, strain vph1, stronger effect = lower value",0.799
same,normalized growth,"locus YOR290C, strain snf2, stronger effect = lower value",0.917
same,normalized growth,"locus YOR316C, strain cot1, stronger effect = lower value",0.973
same,normalized growth,"locus YPL051W, strain arl3, stronger effect = lower value",0.895 (active)
same,normalized growth,"locus YPL078C, strain atp4, stronger effect = lower value",0.962
same,normalized growth,"locus YPL106C, strain sse1, stronger effect = lower value",0.908
same,normalized growth,"locus YPL240C, strain hsp82, stronger effect = lower value",0.937
same,normalized growth,"locus YPL241C, strain CIN2, stronger effect = lower value",0.963
same,normalized growth,"locus YPL256C, strain CLN2, stronger effect = lower value",0.906
same,normalized growth,"locus YPR119W, strain clb2, stronger effect = lower value",0.971
same,normalized growth,"locus YPR141C, strain kar3, stronger effect = lower value",0.974
same,normalized growth,"locus YPR163C, strain tif3, stronger effect = lower value",0.849 (active)
same,normalized growth,"locus YPR167C, strain met16, stronger effect = lower value",0.942
same,normalized growth,"strain wtn01, stronger effect = lower value",0.877 (active)
